# Laboratory results as given in PubChem BioAssay (Tox21).
# Results filed as inconclusive are left out. Active and inactive are the calls of the source. Calls follow the shape of the full dose curve.
# Molecular target: Acetylcholinesterase (Homo sapiens) (UniProt P22303)
# Assay: Acetylcholinesterase (AChE) small molecule antagonists: fluorescence cell-based qHTS assay (AID 1347398); also: nearly all actives have a fitted effect of over 50% in size; also: potency is read from the fitted curve at half-maximal effect
# Details: SH-SY5Y cells; Potency: AChE activity; outcome: AChE activity; series mostly up to 115 µM; activity change, negative = inhibition: at the top concentration
# How it was run: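 Cellular AChE activity read as thiocholine from acetylthiocholine hydrolysis, detected by Thiolite Green fluorescence at 490/520 nm after 40 min at room temperature. Compounds were pre-incubated 30 min at 37 C on adherent SH-SY5Y cells.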
# % is scaled to controls: 0 for no effect and ±100 for the full control effect.
# Acetylcholinesterase (Homo sapiens), sequence (P22303 whole entry, looked up): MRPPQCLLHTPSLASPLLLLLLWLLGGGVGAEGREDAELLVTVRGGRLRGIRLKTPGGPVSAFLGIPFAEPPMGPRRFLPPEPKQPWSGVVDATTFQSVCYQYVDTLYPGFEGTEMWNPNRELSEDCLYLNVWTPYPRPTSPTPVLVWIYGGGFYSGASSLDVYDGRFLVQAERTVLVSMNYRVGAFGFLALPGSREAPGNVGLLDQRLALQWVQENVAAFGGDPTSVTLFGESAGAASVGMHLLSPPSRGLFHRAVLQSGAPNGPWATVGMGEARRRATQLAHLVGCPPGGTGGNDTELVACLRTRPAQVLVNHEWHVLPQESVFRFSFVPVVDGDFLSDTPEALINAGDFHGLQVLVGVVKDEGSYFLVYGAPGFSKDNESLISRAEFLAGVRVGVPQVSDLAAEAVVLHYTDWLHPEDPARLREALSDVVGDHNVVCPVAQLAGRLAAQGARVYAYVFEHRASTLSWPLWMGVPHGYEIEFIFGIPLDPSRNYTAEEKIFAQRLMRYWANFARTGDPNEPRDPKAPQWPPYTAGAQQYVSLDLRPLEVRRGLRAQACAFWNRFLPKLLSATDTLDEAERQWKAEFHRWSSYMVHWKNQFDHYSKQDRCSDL
SMILES,"activity change, negative = inhibition",Potency
CCc1cnc(C(=O)O)c(C(=O)O)c1,1.57% (inactive),–
CC(C)CC(C)CC(C)CC(C)COC(=O)c1ccccc1C(=O)OCC(C)CC(C)CC(C)CC(C)C (stereo not given),-13% (inactive),–
CN1C(C)(C)CC(O)CC1(C)C,2.31% (inactive),–
Oc1cc(O)c2c(c1)O[C@H](c1ccc(O)c(O)c1)[C@H](O)C2,1.89% [at 53.7 µM] (inactive),–
Cn1c(=O)c2c(ncn2CC2OCCO2)n(C)c1=O,4.25% [at 53.7 µM] (inactive),–
Cc1ncc(CO)c(C=O)c1O,5.81% [at 53.7 µM] (inactive),–
C[N+](C)(C)CC(O)CCl (stereo not given),-0.257% (inactive),–
Cc1ccc(S(=O)(=O)O)cc1C,–,inactive
O=C1NCN(c2ccccc2)C12CCN(CCCC(c1ccc(F)cc1)c1ccc(F)cc1)CC2,-1.77% [at 53.7 µM] (inactive),–
CC(=O)/C=C/C1C(C)=CCC(C)C1(C)C (stereo not given),-18.4% (inactive),–
CCCCC(CC)CN=C(N)NC(N)=NCCCCCCN=C(N)NC(N)=NCC(CC)CCCC (stereo not given),–,13.8 µM (active)
CCCCOC(=O)CC(CC(=O)OCCCC)(OC(C)=O)C(=O)OCCCC,–,inactive
Oc1ccc(Cl)c2cccnc12,0.409% [at 53.7 µM] (inactive),–
CCCCOCC(C)OCC(C)O (stereo not given),–,29 µM (active)
CCCCCCCCCCCCOCCOCCOCCOCCOCCOCCOCCOCCOCCO,-17.6% [at 53.7 µM] (inactive),–
CC(=O)CCC(=O)O,–,inactive
CCCCCCCC/C=C\CCCCCCCCN,-0.784% [at 53.7 µM] (inactive),–
CCCCCCCCS(=O)C(C)Cc1ccc2c(c1)OCO2 (stereo not given),-24.7% (inactive),–
OCCCCl,1.55% (inactive),–
C(=C(c1ccccc1)c1ccccc1)c1ccccc1,2.9% (inactive),–

SMILES,"activity change, negative = inhibition",Potency
Nc1ncnc2c1ncn2[C@@H]1O[C@H](COP(=O)(O)O)[C@@H](O)[C@H]1O,7.09% [at 53.7 µM] (inactive),–
CCN(CC)CCN,6.75% [at 53.7 µM] (inactive),–
N#Cc1ccccc1O,2.81% (inactive),–
Cc1cc(C)c(C)cc1C,–,inactive
O=C(OCC1(COC(=O)c2cccnc2)CCCC(COC(=O)c2cccnc2)(COC(=O)c2cccnc2)C1O)c1cccnc1,5.37% [at 53.7 µM] (inactive),–
O=C1CCC(N2C(=O)c3ccccc3C2=O)C(=O)N1 (stereo not given),–,inactive
CN(C)CCCN(C)C,0.828% [at 10.5 µM] (inactive),–
C#Cc1ccc(-c2ccccc2F)cc1,3.73% [at 53.7 µM] (inactive),–
NS(=O)(=O)c1cc2c(cc1Cl)NC(C1CC3C=CC1C3)NS2(=O)=O (stereo not given),-9.86% [at 53.7 µM] (inactive),–
CCN(CC)CC1CCCCN1CC(=O)N1c2ccccc2C(=O)Nc2cccnc21 (stereo not given),-2.3% [at 53.7 µM] (inactive),–
Nc1cc(S(=O)(=O)O)cc2cc(S(=O)(=O)O)cc(O)c12,–,inactive
CC(C)(N)CO,–,inactive
CCCCCCCCC(=O)OCC,1.68% (inactive),–
COc1ccc(C(=O)CC(=O)c2ccc(C(C)(C)C)cc2)cc1,–,inactive
CCO[Si](CCCN)(OCC)OCC,–,inactive
CCC[Si](OC)(OC)OC,0.315% (inactive),–
CCOC(=O)COc1ccc(C)cc1,5% (inactive),–
CC(CC=O)CCCC(C)(C)O (stereo not given),-0.648% (inactive),–
CC(C)(O)CCc1ccccc1,1.08% (inactive),–
CC(=O)OC[C@H]1O[C@@H](n2ncc(=O)[nH]c2=O)[C@H](OC(C)=O)[C@@H]1OC(C)=O,4.82% [at 53.7 µM] (inactive),–

# Molecular target: Acetylcholinesterase (Homo sapiens) (UniProt P22303)
# Assay: Acetylcholinesterase (AChE) small molecule antagonists: enzyme-based qHTS assay with human liver microsomes (AID 1347399); also: nearly all actives have a fitted effect of over 60% in size
# Details: Potency: qHTS inhibition; outcome: qHTS inhibition; series mostly up to 115 µM; activity change, negative = inhibition: at the top concentration
# How it was run: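 Recombinant human AChE (50 mU/mL in the enzyme mix) and human liver microsomes (0.25 mg/mL final) were preincubated with compound and NADPH (0.25 mg/mL final) for 30 min at 37 C. Acetylthiocholine/DTNB was then added; thiocholine was read colorimetrically after 10 min at room temperature.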
SMILES,"activity change, negative = inhibition",Potency
CCc1cnc(C(=O)O)c(C(=O)O)c1,0.125% (inactive),–
CC(C)CC(C)CC(C)CC(C)COC(=O)c1ccccc1C(=O)OCC(C)CC(C)CC(C)CC(C)C (stereo not given),-2.77% (inactive),–
CN1C(C)(C)CC(O)CC1(C)C,0% (inactive),–
Oc1cc(O)c2c(c1)O[C@H](c1ccc(O)c(O)c1)[C@H](O)C2,-2.1% [at 53 µM] (inactive),–
Cn1c(=O)c2c(ncn2CC2OCCO2)n(C)c1=O,-0.5% [at 53 µM] (inactive),–
Cc1ncc(CO)c(C=O)c1O,-0.168% [at 53 µM] (inactive),–
C[N+](C)(C)CC(O)CCl (stereo not given),1.01% (inactive),–
Cc1ccc(S(=O)(=O)O)cc1C,–,inactive
O=C1NCN(c2ccccc2)C12CCN(CCCC(c1ccc(F)cc1)c1ccc(F)cc1)CC2,3.19% [at 53 µM] (inactive),–
CC(=O)/C=C/C1C(C)=CCC(C)C1(C)C (stereo not given),1.3% (inactive),–
CCCCC(CC)CN=C(N)NC(N)=NCCCCCCN=C(N)NC(N)=NCC(CC)CCCC (stereo not given),9.12% [at 53 µM] (inactive),–
CCCCOC(=O)CC(CC(=O)OCCCC)(OC(C)=O)C(=O)OCCCC,–,inactive
Oc1ccc(Cl)c2cccnc12,-5.62% [at 53 µM] (inactive),–
CCCCOCC(C)OCC(C)O (stereo not given),2.39% (inactive),–
CCCCCCCCCCCCOCCOCCOCCOCCOCCOCCOCCOCCOCCO,-2.35% [at 53 µM] (inactive),–
CC(=O)CCC(=O)O,–,inactive
CCCCCCCC/C=C\CCCCCCCCN,-0.169% [at 53 µM] (inactive),–
CCCCCCCCS(=O)C(C)Cc1ccc2c(c1)OCO2 (stereo not given),0.192% (inactive),–
OCCCCl,-0.324% (inactive),–
C(=C(c1ccccc1)c1ccccc1)c1ccccc1,0.382% (inactive),–

SMILES,"activity change, negative = inhibition",Potency
Nc1ncnc2c1ncn2[C@@H]1O[C@H](COP(=O)(O)O)[C@@H](O)[C@H]1O,0.44% [at 53 µM] (inactive),–
CCN(CC)CCN,3.02% [at 53 µM] (inactive),–
N#Cc1ccccc1O,-0.153% (inactive),–
Cc1cc(C)c(C)cc1C,–,inactive
O=C(OCC1(COC(=O)c2cccnc2)CCCC(COC(=O)c2cccnc2)(COC(=O)c2cccnc2)C1O)c1cccnc1,-0.336% [at 53 µM] (inactive),–
O=C1CCC(N2C(=O)c3ccccc3C2=O)C(=O)N1 (stereo not given),–,inactive
CN(C)CCCN(C)C,0.146% [at 10.5 µM] (inactive),–
C#Cc1ccc(-c2ccccc2F)cc1,-1.17% [at 53 µM] (inactive),–
NS(=O)(=O)c1cc2c(cc1Cl)NC(C1CC3C=CC1C3)NS2(=O)=O (stereo not given),0.0965% [at 53 µM] (inactive),–
CCN(CC)CC1CCCCN1CC(=O)N1c2ccccc2C(=O)Nc2cccnc21 (stereo not given),-3.83% [at 53 µM] (inactive),–
Nc1cc(S(=O)(=O)O)cc2cc(S(=O)(=O)O)cc(O)c12,–,inactive
CC(C)(N)CO,–,inactive
CCCCCCCCC(=O)OCC,12.5% (inactive),–
COc1ccc(C(=O)CC(=O)c2ccc(C(C)(C)C)cc2)cc1,–,inactive
CCO[Si](CCCN)(OCC)OCC,–,inactive
CCC[Si](OC)(OC)OC,0.0459% (inactive),–
CCOC(=O)COc1ccc(C)cc1,-1.49% (inactive),–
CC(CC=O)CCCC(C)(C)O (stereo not given),-0.322% (inactive),–
CC(C)(O)CCc1ccccc1,-1.35% (inactive),–
CC(=O)OC[C@H]1O[C@@H](n2ncc(=O)[nH]c2=O)[C@H](OC(C)=O)[C@@H]1OC(C)=O,-0.252% [at 53 µM] (inactive),–
